Results on 13 molecules are retold here after PubChem BioAssay (Tox21).

Unmarked numbers belong to inactive results. Inconclusive results are not listed. The source made the active and inactive calls. The call rests on the fitted dose curve; in most records, active means well fitted curve in the direction sought with a large enough effect in the repeat runs; inconclusive means weak or mixed curves; inactive means no such curve, though single readings can be large; an effect the other way counts as inactive or inconclusive.

The nature of assay [1]: Caspase-3/7 induction in CHO-K1 cells by small molecules, qHTS cell viability counter screen (AID 1346979). Further: potency means the concentration at half of the fitted maximal effect; nearly all actives have a fitted effect of over 35% in size. In outline: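 CellTiter-Fluor viability check, qHTS format: wild-type CHO-K1, 16hr compound treatment, 1hr reagent incubation, fluorescence read.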
In general terms: In qHTS, concentration-response curves come from the screen itself.

The target in assay [2] is Nuclear receptor subfamily 1 group I member 2 (Homo sapiens) (UniProt O75469). The assay can be described thus: Human pregnane X receptor (PXR) small molecule agonists, qHTS assay (AID 1346982). Further: nearly all actives have a fitted effect of over 35% in size. Further: potency means the concentration at half of the fitted maximal effect. On activation: on the % scale 0 is the no-effect control and ±100 the full control effect. The method, boiled down: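 Tox21 qHTS; PXR-Luc HepG2; compounds pinned from DMSO; 24 hr, 37 C; ONE-Glo luciferase detection, 30 min room temperature.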
Nuclear receptor subfamily 1 group I member 2 (Homo sapiens), sequence (O75469 whole entry, looked up): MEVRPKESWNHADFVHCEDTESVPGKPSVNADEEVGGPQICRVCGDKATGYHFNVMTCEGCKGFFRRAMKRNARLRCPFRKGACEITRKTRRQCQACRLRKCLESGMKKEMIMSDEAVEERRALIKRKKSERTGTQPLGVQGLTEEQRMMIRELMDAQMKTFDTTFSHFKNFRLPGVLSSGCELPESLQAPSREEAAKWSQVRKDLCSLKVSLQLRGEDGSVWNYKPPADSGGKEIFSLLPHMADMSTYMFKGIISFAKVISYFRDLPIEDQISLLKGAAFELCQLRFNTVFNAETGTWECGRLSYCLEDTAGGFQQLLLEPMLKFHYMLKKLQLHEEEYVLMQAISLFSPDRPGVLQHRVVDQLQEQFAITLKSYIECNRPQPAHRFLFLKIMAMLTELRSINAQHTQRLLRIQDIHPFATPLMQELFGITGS
Assay [3] addresses Nuclear receptor subfamily 1 group I member 2 (Rattus norvegicus) (UniProt Q9R1A7). Briefly: Rat pregnane X receptor (rPXR) activation by small molecules, qHTS assay (AID 1346983). Further: on the % scale 0 is the no-effect control and ±100 the full control effect; nearly all actives have a fitted effect of over 20% in size. The conditions noted are these: rPXR luciferase reporter cells, One-Glo luminescence, 24 h; max activation: hits give high values. In outline: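 Cell-based rPXR luciferase reporter assay, 2,000 cells per well, rested 5hr at 37 C before compound addition in DMSO, then 24 hr at 37 C. One-Glo reagent was added and luminescence read after 30 min at room temperature.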

The target of assay [4] is Nuclear receptor subfamily 1 group I member 2 (Homo sapiens) (UniProt O75469). Briefly: Human pregnane X receptor (PXR) activation by small molecules, qHTS assay (AID 1346985). Further: on the % scale 0 is the no-effect control and ±100 the full control effect; nearly all actives have a fitted effect of over 40% in size. In outline: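 DPX-2 cells (HepG2 co-transfected with a PXR response element and a CYP3A4-promoter luciferase construct) were seeded at 2,000 per well, rested 5 hr at 37C, then exposed to DMSO-dissolved compounds for 24 hr. Activation was read as luciferase luminescence.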

For assay [5], the target named is Cytochrome P450 2C9 (Homo sapiens) (UniProt P11712). The assay can be described thus: Cytochrome P450 Family 2 Subfamily C Member 9 (CYP2C9) small molecule antagonists: luciferase reporter qHTS assay (AID 1671198). Further: nearly all actives have a fitted effect of over 50% in size. Further: potency means the concentration at half of the fitted maximal effect. In outline:
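CYP2C9 activity was measured with a P450-Glo proluciferin substrate. Enzyme–substrate mix was held with compound for 10 min at room temperature, then NADPH regeneration solution was added for 1 h at 37C. Luciferin product was read as luminescence.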
On the technique in general: A reporter such as luciferase makes a cellular process visible.

The nature of assay [6]: Caspase-3/7 induction in HepG2 cells by small molecules, qHTS cell viability counter screen (AID 1346981). Further: nearly all actives have a fitted effect of over 30% in size. Further: potency means the concentration at half of the fitted maximal effect. In outline: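 After a 5-hr attachment period at 37 C and 5% CO2, wild-type HepG2 cells received compounds in DMSO. Sixteen hours later CellTiter-Fluor was dispensed and the fluorescent signal quantified after a further hour.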
The target in assay [7] is Cytochrome P450 2C19 (Homo sapiens) (UniProt P33261). The assay can be described thus: Cytochrome P450 Family 2 Subfamily C Member 19 (CYP2C19) small molecule antagonists: luciferase reporter qHTS assay (AID 1671197). Further: nearly all actives have a fitted effect of over 65% in size. Further: potency means the concentration at half of the fitted maximal effect. In outline: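 Inhibition of CYP2C19 was scored from loss of luminescence in a P450-Glo proluciferin substrate assay, NADPH-started and run 1 h at 37C, with ketoconazole as positive control.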
Cytochrome P450 2C19 (Homo sapiens), sequence (P33261 whole entry, looked up): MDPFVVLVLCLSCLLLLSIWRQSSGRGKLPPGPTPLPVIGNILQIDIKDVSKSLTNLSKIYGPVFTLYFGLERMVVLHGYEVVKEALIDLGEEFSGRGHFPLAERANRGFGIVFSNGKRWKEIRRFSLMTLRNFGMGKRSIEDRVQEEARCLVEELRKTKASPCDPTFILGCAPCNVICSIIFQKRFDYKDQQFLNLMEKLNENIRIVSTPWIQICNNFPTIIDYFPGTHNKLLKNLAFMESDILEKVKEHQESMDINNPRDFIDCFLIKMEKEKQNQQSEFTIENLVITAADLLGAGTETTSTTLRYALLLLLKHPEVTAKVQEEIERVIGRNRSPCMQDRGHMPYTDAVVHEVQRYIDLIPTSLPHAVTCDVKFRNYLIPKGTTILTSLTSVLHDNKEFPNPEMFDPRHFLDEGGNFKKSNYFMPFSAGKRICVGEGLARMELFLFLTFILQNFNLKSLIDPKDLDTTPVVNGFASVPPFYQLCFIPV

Assay [8] concerns the target Cytochrome P450 1A2 (Homo sapiens) (UniProt P05177). Briefly: Cytochrome P450 Family 1 Subfamily A Member 2 (CYP1A2) small molecule antagonists: luciferase reporter qHTS assay (AID 1671199). Further: nearly all actives have a fitted effect of over 50% in size. Further: potency means the concentration at half of the fitted maximal effect. In outline: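 Room-temperature CYP1A2 reaction with proluciferin substrate: compounds added from DMSO, 10 min preincubation, NADPH regeneration for 1 h. Luciferin detection reagent then added; luminescence recorded as RLU.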

The target of assay [9] is Voltage-gated inwardly rectifying potassium channel KCNH2 (Homo sapiens) (UniProt Q12809). The assay can be described thus: Human Ether-a-go-go-Related Gene (hERG) channel small molecule antagonists: fluorescence cell-based qHTS assay (AID 1671200). Further: nearly all actives have a fitted effect of over 50% in size. Further: potency means the concentration at half of the fitted maximal effect. In outline:
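Kinetic two-minute fluorescence traces, sampled at 1 s, were collected following thallium stimulus of U2OS cells (1000 per well) that had been cultured overnight at 37 C and loaded with FluxOR II.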

For assay [10], the target named is Cytochrome P450 3A4 (Homo sapiens) (UniProt P08684). The assay can be described thus: Cytochrome P450 Family 3 Subfamily A Member 4 (CYP3A4) small molecule antagonists: luciferase reporter qHTS assay (AID 1671201). Further: series mostly up to about 120 µM; on the % scale 0 is the no-effect control and ±100 the full control effect; nearly all actives have a fitted effect of over 50% in size. The method, boiled down: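 Proluciferin-to-luciferin conversion by CYP3A4, NADPH-regenerated, 1 h RT; luminescence read as RLU. Ketoconazole as control.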
Cytochrome P450 3A4 (Homo sapiens), sequence (P08684 whole entry, looked up): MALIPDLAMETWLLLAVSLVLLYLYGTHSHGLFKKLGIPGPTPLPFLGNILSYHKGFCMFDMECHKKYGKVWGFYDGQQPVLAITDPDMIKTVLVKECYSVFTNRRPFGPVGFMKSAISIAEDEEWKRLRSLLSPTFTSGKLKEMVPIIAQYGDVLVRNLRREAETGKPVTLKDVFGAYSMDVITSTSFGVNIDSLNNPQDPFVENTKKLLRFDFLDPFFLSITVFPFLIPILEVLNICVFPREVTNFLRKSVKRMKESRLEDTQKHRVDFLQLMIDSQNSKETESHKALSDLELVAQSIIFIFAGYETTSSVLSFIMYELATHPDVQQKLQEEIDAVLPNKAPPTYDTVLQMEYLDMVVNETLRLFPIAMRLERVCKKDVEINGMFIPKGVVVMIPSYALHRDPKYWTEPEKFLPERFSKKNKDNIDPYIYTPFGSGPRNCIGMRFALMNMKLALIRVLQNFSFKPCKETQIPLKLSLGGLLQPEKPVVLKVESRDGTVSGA

Assay [11] addresses Cytochrome P450 2D6 (Homo sapiens) (UniProt P10635). Briefly: Cytochrome P450 Family 2 Subfamily D Member 6 (CYP2D6) small molecule antagonists: luciferase reporter qHTS assay (AID 1671196). Further: nearly all actives have a fitted effect of over 50% in size. Further: potency means the concentration at half of the fitted maximal effect. In outline:
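Room-temperature luminescent CYP2D6 activity assay: compound preincubated 10 min with enzyme–substrate mix, NADPH-initiated reaction 1 h, detection reagent 20 min before reading.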

Assay [12] can be described thus: Caspase-3/7 induction in CHO-K1 cells by small molecules, qHTS assay (AID 1346980). Further: on the % scale 0 is the no-effect control and ±100 the full control effect; nearly all actives have a fitted effect of over 15% in size. In outline:
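Wild-type cells were seeded at 1,500 per well and settled 5 hr at 37 C, 5% CO2, then exposed to DMSO-dissolved compounds for 17 hr. Caspase-Glo 3/7 reagent was added, and luminescence was read after 30min at room temperature.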

Assay [13] deals with Nuclear receptor subfamily 1 group I member 2 (Homo sapiens) (UniProt O75469). Briefly: CYP3A4 induction through human pregnane X receptor (PXR) by small molecules, qHTS assay (AID 1346984). Further: on the % scale 0 is the no-effect control and ±100 the full control effect; nearly all actives have a fitted effect of over 40% in size. The method, boiled down: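 Cells (DPX-2; HepG2 with PXR element plus CYP3A4-promoter luciferase) settled 5hr, then were treated 24hr at 37C. A 3hr, 3uM-final Luciferin-IPA step preceded luminescence measurement with One-Glo.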

Cytochrome P450 2D6 (Homo sapiens), sequence (P10635 whole entry, looked up): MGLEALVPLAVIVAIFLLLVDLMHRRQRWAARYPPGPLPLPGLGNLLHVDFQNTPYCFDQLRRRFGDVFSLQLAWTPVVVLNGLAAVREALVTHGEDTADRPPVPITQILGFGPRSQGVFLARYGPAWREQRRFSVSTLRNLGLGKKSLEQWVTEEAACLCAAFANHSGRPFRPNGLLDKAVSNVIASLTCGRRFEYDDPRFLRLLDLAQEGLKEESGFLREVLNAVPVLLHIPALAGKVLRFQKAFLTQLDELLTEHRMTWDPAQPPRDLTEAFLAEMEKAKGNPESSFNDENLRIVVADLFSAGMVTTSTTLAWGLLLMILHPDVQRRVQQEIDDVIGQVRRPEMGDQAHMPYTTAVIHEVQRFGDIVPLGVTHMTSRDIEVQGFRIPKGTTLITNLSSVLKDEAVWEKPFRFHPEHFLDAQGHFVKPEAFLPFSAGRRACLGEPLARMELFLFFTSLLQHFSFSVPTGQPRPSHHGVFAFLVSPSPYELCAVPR
Cytochrome P450 1A2 (Homo sapiens), sequence (P05177 whole entry, looked up): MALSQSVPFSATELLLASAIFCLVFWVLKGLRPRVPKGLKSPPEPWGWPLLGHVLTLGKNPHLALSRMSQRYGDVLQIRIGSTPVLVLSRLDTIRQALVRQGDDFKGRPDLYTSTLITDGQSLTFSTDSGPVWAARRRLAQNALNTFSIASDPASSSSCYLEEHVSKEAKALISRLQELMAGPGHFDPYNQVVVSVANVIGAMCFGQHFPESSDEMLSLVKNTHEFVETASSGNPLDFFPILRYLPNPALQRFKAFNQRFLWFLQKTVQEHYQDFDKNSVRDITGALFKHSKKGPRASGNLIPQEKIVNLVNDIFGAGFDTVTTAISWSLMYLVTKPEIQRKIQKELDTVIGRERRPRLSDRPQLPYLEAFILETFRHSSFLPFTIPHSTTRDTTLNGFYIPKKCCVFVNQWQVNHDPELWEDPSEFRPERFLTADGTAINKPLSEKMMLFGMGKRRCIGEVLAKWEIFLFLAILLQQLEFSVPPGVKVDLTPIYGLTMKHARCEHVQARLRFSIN
Cytochrome P450 2C9 (Homo sapiens), sequence (P11712 whole entry, looked up): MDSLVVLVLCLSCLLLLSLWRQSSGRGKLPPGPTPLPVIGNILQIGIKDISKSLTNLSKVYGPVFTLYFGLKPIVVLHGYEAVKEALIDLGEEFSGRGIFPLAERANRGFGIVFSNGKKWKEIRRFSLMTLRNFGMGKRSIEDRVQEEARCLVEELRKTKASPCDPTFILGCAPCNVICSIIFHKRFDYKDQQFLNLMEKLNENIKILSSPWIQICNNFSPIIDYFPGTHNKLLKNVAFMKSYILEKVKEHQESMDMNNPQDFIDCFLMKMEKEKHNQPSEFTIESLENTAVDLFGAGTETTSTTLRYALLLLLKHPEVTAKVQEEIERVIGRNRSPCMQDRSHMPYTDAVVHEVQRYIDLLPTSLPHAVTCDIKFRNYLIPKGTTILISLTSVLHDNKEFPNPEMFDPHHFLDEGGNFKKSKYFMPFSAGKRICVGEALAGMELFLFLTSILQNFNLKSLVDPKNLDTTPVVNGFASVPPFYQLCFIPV
Voltage-gated inwardly rectifying potassium channel KCNH2 (Homo sapiens), sequence (Q12809 whole entry, looked up): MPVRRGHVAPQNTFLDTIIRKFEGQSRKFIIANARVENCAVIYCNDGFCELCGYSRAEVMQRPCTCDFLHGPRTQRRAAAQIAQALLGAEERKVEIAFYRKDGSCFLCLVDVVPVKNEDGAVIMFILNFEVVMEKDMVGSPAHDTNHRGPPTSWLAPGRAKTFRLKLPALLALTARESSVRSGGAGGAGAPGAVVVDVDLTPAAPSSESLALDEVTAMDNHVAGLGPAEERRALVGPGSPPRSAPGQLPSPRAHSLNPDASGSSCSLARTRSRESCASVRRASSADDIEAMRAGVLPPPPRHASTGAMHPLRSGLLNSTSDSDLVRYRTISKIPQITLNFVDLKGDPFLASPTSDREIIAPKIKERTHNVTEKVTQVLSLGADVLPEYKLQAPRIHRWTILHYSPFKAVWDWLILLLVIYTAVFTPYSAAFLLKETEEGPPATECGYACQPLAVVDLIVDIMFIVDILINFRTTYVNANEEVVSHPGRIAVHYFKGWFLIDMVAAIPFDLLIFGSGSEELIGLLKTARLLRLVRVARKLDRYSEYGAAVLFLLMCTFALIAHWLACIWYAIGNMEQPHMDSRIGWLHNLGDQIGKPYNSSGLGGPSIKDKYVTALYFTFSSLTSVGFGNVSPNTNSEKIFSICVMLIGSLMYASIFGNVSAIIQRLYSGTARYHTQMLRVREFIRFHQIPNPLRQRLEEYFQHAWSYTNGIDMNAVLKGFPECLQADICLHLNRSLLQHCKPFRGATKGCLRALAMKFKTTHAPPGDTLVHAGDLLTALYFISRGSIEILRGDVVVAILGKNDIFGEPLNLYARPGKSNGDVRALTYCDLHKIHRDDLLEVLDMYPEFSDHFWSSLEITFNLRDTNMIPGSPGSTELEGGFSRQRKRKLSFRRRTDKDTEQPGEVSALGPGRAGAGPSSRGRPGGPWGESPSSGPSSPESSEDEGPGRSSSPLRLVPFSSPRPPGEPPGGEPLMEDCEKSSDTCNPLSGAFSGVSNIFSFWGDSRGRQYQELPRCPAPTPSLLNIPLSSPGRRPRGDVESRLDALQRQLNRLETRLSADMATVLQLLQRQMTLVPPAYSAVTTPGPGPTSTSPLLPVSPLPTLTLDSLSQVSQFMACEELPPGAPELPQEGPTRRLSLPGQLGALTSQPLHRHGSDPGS
Nuclear receptor subfamily 1 group I member 2 (Rattus norvegicus), sequence (Q9R1A7 whole entry, looked up): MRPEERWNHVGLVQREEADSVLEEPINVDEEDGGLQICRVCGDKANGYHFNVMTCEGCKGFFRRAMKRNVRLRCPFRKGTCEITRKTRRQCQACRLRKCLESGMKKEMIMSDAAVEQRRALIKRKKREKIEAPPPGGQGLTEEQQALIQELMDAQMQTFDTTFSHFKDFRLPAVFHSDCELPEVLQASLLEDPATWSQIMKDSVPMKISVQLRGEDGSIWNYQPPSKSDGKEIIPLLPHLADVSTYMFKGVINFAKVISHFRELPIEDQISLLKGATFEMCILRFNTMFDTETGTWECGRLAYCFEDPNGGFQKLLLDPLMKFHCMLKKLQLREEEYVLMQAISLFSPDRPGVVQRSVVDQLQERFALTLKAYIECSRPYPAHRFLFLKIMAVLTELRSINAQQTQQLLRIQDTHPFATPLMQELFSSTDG

As to `O[C@@H](c1cc(C(F)(F)F)nc2c(C(F)(F)F)cccc12)[C@H]1CCCCN1`, the Potency in assay [1] is 26.6 µM (active). For the same molecule, the Potency result in assay [2], in assay [4] and in assay [5] was “inactive” in each case. The max activation in [3] is -16.9%.
For `O=C(Nc1ccc(Cl)cc1)Nc1ccc(Cl)c(C(F)(F)F)c1`, the Potency is 11.9 µM (active) in assay [1]; 29.8 µM (active) in [6]; 9.44 µM (active) in assay [2]; 17.4 µM (active) in [7]; 13.8 µM (active) in assay [5]; 25.7 µM (active) in assay [8]. For the same molecule, the Potency result in assay [9] and in [10] was “inactive” in each case.
As for `Cc1oc(-c2ccccc2)nc1CCOc1ccc(C[C@H](Nc2ccccc2C(=O)c2ccccc2)C(=O)O)cc1`, the Potency in assay [1] was 30.6 µM (active); in assay [6] it was 43.3 µM (active); in [5], 20 µM (active). The Potency result in assay [11], in assay [8] and in [9] was “inactive” in each case.
`CCCCCCCCCCCCCCNCCO`: the Potency result in assay [12], in [6], in assay [2], in assay [13], in [4] and in assay [7] was “inactive” in each case. Further, the Potency result in assay [5] and in assay [10] was “inactive” each time. In addition, the Potency is 3.09 µM (active) in assay [11] and 28.8 µM (active) in [8].
As to `CCN(CC)CCOc1ccc(C(O)(Cc2ccc(Cl)cc2)c2ccc(C)cc2)cc1` (stereo unspecified), the Potency is 26.6 µM (active) in [1]; 9.44 µM (active) in [2]; 38.9 µM (active) in assay [7]; 38.9 µM (active) in assay [5]; 1.34 µM (active) in assay [9]. The Potency result in assay [11] and in [8] was “inactive” in each case.
On to `CN(C)CCCN1c2ccccc2CCc2ccccc21`, for which the Potency entry in [12] is “inactive”.
As to `COC(=O)C1=C(C)NC(C)=C(C(=O)OCCCN2CCC(c3ccccc3)(c3ccccc3)CC2)C1c1cccc([N+](=O)[O-])c1` (stereo unspecified), the Potency in assay [1] was 26.6 µM (active); in [6], 29.8 µM (active); in [9], 1.51 µM (active).
As to `C=C(c1ccc(C(=O)O)cc1)c1cc2c(cc1C)C(C)(C)CCC2(C)C`, the figures for the Potency in assay [1] and in [5] were 61.1 µM (active) and 27.5 µM (active), respectively. Moreover, the Potency result in assay [13], in [4], in assay [11], in assay [7], in assay [8] and in assay [9] was “inactive” in each case. Also, in [10], the Potency entry was “inactive”.
With `Cc1ccc(N)cc1O`, the Potency in [1] was 52.9 µM (active); in assay [2], 34.4 µM (active); in assay [11], 3.66 µM (active); in assay [7], 3.56 µM (active); in [5], 21.8 µM (active); in [8], 11.1 µM (active). The Potency entry in assay [6] and in [9] was “inactive” in each case.
As for `Cc1c(-c2ccc(O)cc2)n(Cc2ccc(OCCN3CCCCCC3)cc2)c2ccc(O)cc12`, the figures for the Potency in [1], in [6] and in assay [2] were 29.8 µM (active), 29.8 µM (active) and 9.44 µM (active), respectively. Further, in assay [8], the Potency entry is “inactive”.
Take `CCOC(=O)C1=C(C)NC(C)=C(C(=O)OCC)C1c1ccccc1/C=C/C(=O)OC(C)(C)C`: the Potency in assay [1] was 33.5 µM (active); in assay [2] it was 1.33 µM (active); in [7] it was 4.9 µM (active); in assay [5] it was 1.1 µM (active). Besides, the Potency entry in assay [13] is “inactive”.
With `Cc1occc1SSc1ccoc1C`, the Potency entry in [12], in assay [6], in assay [11] and in [7] was “inactive” in each case. Besides, in [5], the Potency is 56.4 µM (active).
For `COc1ccc(-n2nc(CCC(=O)N(C)O)cc2-c2ccc(Cl)cc2)cc1`, in assay [12], the Potency entry was “inactive”. Moreover, the Potency in assay [2] is 29.8 µM (active); in assay [11], 15.5 µM (active); in assay [7], 8.71 µM (active); in [5] it was 3.89 µM (active).
